High-throughput results deposited in PubChem by several laboratories.
An excerpt weighted towards active compounds, which were near 4.6% of everything screened.
ABHD5-PLIN5 inh: ABHD5-PLIN5 protein interaction inhibition | 0.78% of 360,000 active | Q00G26+Q8WTS1 | Split G. princeps luciferase complementation, luminescence, 4 h | inhibition, % at 4 µM;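 active means inhibition above the mean inhibition across every tested compound plus 3 SD, cut at about 22% in these data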;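 further: 0% = DMSO only wells and the 100% control is not disclosed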
Peg3 promoter: reduces Peg3 promoter-driven luciferase expression in HeLa. 1.7% of 360,000 active. HeLa PEG-Prom luciferase reporter, luminescence, overnight. AID 588405. inhibition, % at 20 µM;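 active means inhibition of at least 50% at 20 µM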
KKLEB tox: counter-screen for CF NF-kB inhibitors: cytotoxicity | KKLEB CF airway cells viability, ATPlite luminescence, overnight; stronger effect = lower value; cells stimulated with P. aeruginosa culture filtrate | activity change (cytotoxicity), % at 5 µM | 0.36% of 360,000 active | AID 602141;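 active means corrected activity change at or below -50% at 5 µM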
Mdm2-MdmX inh: inhibitors of human Mdm2/MdmX interaction; AID 485346; SaOS-2 split-luciferase Mdm2/MdmX complementation, luminescence; 3% of 330,000 active; O15151+Q00987; inhibition, % at 8 µM;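 active means inhibition of at least 50% at 8 µM in the primary screen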
CF NFkB inh: inhibitors of cystic fibrosis induced NF-kB; KKLEB NF-kB-GFP reporter, PAF-induced, GFP fluorescence overnight; inhibition, % at 5 µM; 0.86% of 360,000 active;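 active means at least 50% inhibition at 5 µM, scaled per plate between neutral and stimulator controls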;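 further: PAF is a Pseudomonas aeruginosa culture filtrate used as stimulus; plate controls were PAF-stimulated DMSO wells for no effect and unstimulated DMSO wells for full effect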
HIF-2a inh: blocks HIF-2a reporter activity; 786-0 RCC cells HIF-2a reporter, luciferase luminescence, overnight; inhibition, % at 18.8 µM; 0.72% of 360,000 active; AID 624352;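 active means inhibition of the luminescence signal of 40% or more relative to plate controls, in a single-dose primary screen at 18.75 µM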
Mdm2 MdmX conf: confirmation of human Mdm2/MdmX interaction inhibitors | shares compounds with Mdm2-MdmX inh | 55% of 10,000 active | inhibition, % at 8 µM | AID 489028 | Mdm2-MdmX binding, luminescent assay; in the data active means inhibition above about 40%
Full FLuc ctr: counter-screen for Mdm2/MdmX inhibitors: full-length luciferase; shares compounds with Mdm2-MdmX inh; SaOS-2 full-length luciferase counterscreen, luminescence; inhibition, % at 8 µM; 77% of 6,200 active; AID 504607;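 active means mean inhibition at 8 µM reaching about 37%, which flags the compound as non-specific, limit read from the data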;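 further: p53-null SaOS-2 cells with luciferase driven by a doxycycline-inducible promoter; compound on cells about two nights before reading with doxycycline added after day one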
Active calls of the source: *; . = no result given.

SMILES	ABHD5-PLIN5 inh	Peg3 promoter	KKLEB tox	Mdm2-MdmX inh	CF NFkB inh	HIF-2a inh	Mdm2 MdmX conf	Full FLuc ctr
COc1cccc(C(C)(O)c2nc(-c3ccc(S(C)(=O)=O)cc3)cs2)c1 (stereo not drawn)	4	12	2	.	1	12	.	.
CCN(CC(=O)Nc1ccc(NC(C)=O)cc1)C(=O)c1cccc(N2C(=O)c3ccccc3C2=O)c1	-3	-5	-3	.	-2	8	.	.
Cc1ccc(OCCC(=O)OCC(=O)Nc2ccccc2)cc1	15	0	4	11	-1	6	.	.
CNc1nnc(-c2cc3cc(Cl)ccc3oc2=O)s1	-1	-186	4	-26	-20	-221	.	.
COc1cc(-c2cc(C(=O)Nc3cccc(C(C)=O)c3)c3ccccc3n2)cc(OC)c1OC	11	38	-9	61*	46	-1	40	82*
C/C(=N\NC(=O)c1cccc(F)c1)c1ccc(Br)s1	-7	-46	-15	72*	2	-138	49*	44*
COc1ccc(-c2cc(C#N)nc(Oc3ccc(Cl)cc3)n2)cc1	2	19	-13	37	25	11	.	.
O=C(NC(=O)c1ccc(C(F)(F)F)cc1)Nc1ccc(-c2cnco2)cc1	3	11	-2	56*	-8	2	8	.
Nc1ncnc2oc(-c3ccco3)c(-c3ccco3)c12	19	40	-23	52*	53*	-16	23	.
COc1ccc2c(C(=O)NCc3ccc4c(c3)OCO4)c(-c3ccc(S(C)(=O)=O)cc3)sc2c1	-2	32	-26	84*	18	11	21	.
Cc1ccc(C(C)C)c(OCc2nn(CC(=O)c3ccc(OC(F)F)cc3)c3[n+]2CCCCC3)c1	18	105*	-24	95*	35	4	87*	23
C=CSc1sc(Cl)c(N2CCOCC2)c1[N+](=O)[O-]	1	21	12	38	8	3	.	.
Cc1cc(C)cc(N(CC(=O)NC2CCCCCC2)S(=O)(=O)c2c(C)[nH]c(=O)[nH]c2=O)c1	2	-17	-2	9	3	7	.	.
CC(=O)OCC(=O)C1=CCC2C3CCC4=CC(=O)C=CC4(C)C3(F)C(OC(C)=O)CC12C (stereo not drawn)	1	20	-4	78*	36	21	49*	46*
O=C(Nc1nc2ccc(Cl)cc2s1)c1ccc(N2CCCCC2)c([N+](=O)[O-])c1	-4	10	-18	61*	31	-7	42*	54*
O=C(CCC1CCCCC1)NCCN1C2=NC[C@@H](Cc3ccccc3)N2C[C@H]1Cc1ccc(O)cc1	7	21	10	67*	1	10	54*	63*
Brc1ccc2[nH]c3c(N4CCc5ccccc5C4)ncnc3c2c1	.	.	.	69*	.	.	20	.
CCCCC(=O)Nc1c2c(nn1-c1ccc(C)cc1)CS(=O)(=O)C2	8	33	6	19	-9	18	.	.
Cc1ccc(-n2nnnc2SC(C(=O)c2c[nH]c3ccccc23)c2ccccc2)cc1 (stereo not drawn)	2	1	16	60*	-3	5	65*	56*
CC(=O)Oc1cc2c(C(=O)NCCCN3CCOCC3)c(C)oc2c2ccccc12	4	-6	-9	51*	4	-2	12	.
COC(=O)c1cc(C)sc1NC(=O)CN1CCN(C(=O)C2CCCO2)CC1 (stereo not drawn)	-1	16	3	5	-5	14	.	.
CCOC(=O)c1ccc(NC(=O)Nc2nc3ccccc3s2)cc1	5	4	5	.	4	3	.	.
COC(=O)C1=NNC(C(=O)OC)C1c1ccccc1 (stereo not drawn)	1	12	4	.	4	2	.	.
COC(=O)[C@@]12C[C@@H](CC(=O)NCCCN3CCCC3=O)C(=O)N(CCc3ccc(OC)c(OC)c3)C1=CCC(C)(C)C2	-10	.	.	.	.	5	.	.
COc1cc(OC)c2c(-c3cccc(-c4ccc(F)c(Cl)c4)c3)cc(=O)oc2c1	5	-6	0	72*	17	10	61*	43*
SMILES	ABHD5-PLIN5 inh	Peg3 promoter	KKLEB tox	Mdm2-MdmX inh	CF NFkB inh	HIF-2a inh	Mdm2 MdmX conf	Full FLuc ctr
Cc1ccc(-c2nn(-c3ccccc3)cc2/C=C(\C#N)C(=O)NCc2ccccc2)cc1	-3	-1	-8	75*	21	0	44*	85*
Cc1ccc(-c2nnc(SCC(=O)N/N=C/c3ccccc3C(=O)O)n2-c2ccc(C)cc2)cc1	3	3	-1	6	-8	7	.	.
Cn1nc(-c2ccc(N3CCOCC3)c(NS(=O)(=O)c3ccc(Cl)cc3)c2)c2ccccc2c1=O	-4	24	-4	67*	-28	14	36	38*
Cn1c(=O)[nH]c(=O)c2c1nc(N/N=C/c1cccnc1)n2Cc1ccc(Cl)cc1	-5	-14	0	62*	-46	17	17	.
COC(=O)c1sc2nc(C)cc(C)c2c1N	-4	-57	16	14	-24	-73	.	.
COc1ccccc1-c1cc(C(=O)N/N=C/c2ccc(C)s2)c2ccccc2n1	2	18	7	71*	-3	-2	5	.
Clc1ccc(-c2nnc(Sc3nc4ccccc4o3)c3ccccc23)cc1	9	25	-18	61*	42	24	18	.
O=C(COc1ccccc1)Nc1ccccc1N1CCCCC1	-2	27	0	-7	4	18	.	.
O=[N+]([O-])c1ccc(N/N=C/c2cn(-c3ccccc3)nc2-c2ccccc2)cc1	6	-42	-1	57*	-7	-89	39	52*
O=C(/C=C\c1ccco1)Nc1cc([N+](=O)[O-])ccc1F	4	-69	-18	59*	46	-23	58*	124*
CC(=O)c1cccc(NC(=S)N2CCN(CCN3C(=O)c4cccc5cccc(c45)C3=O)CC2)c1	-2	50	-17	65*	6	-3	-29	.
C#CCOCCOCCOCCNc1nc(N2CCN(C(=O)[C@H](Cc3cc4ccccc4[nH]3)n3cc([C@@H](N)C(C)CC)nn3)CC2)nc(N2CCN(C(=O)[C@H](CCCCN)n3cc([C@@H](N)CO)nn3)CC2)n1 (stereo partly drawn)	.	.	.	15	.	.	.	.
Clc1ncnc2scc(C3COc4ccccc4O3)c12 (stereo not drawn)	-1	-55	6	52*	8	-113	16	.
N#Cc1c(NC(=O)CSc2nc(-c3ccccc3)cc(C(F)(F)F)n2)sc2c1CCC2	-2	5	-21	23	6	10	.	.
CC[C@H](C)[C@H](NC(=O)OCc1ccccc1)C(=O)OCC(=O)N1CCN(c2ccc(OC)cc2)CC1	0	13	12	.	7	5	.	.
